Screening results as filed in PubChem.
USP2a inh = qHTS Assay for Inhibitors of Ubiquitin-specific Protease USP2a Using CHOP2 as the Reporter. USP2 core, Ub-CHOP2 coupled fluorogenic reporter, 485/531. Potency, µM (top dose mostly 38.3 µM), usual class: inhibitors. hit rate 0.01% among 330,000. AID 463254, 2010
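USP2 core (10nM final) preincubated 30min RT with compound in 20mM Tris-HCl pH 8.0, 2mM CaCl2, 2mM beta-mercaptoethanol, 0.05% CHAPS; 25nM Ub-CHOP2 plus 25nM reporter substrate added, fluorescence (Ex485/Em531) read after 60min.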
RGS4 inh = Inhibitors of Regulator of G Protein Signaling (RGS) 4: qHTS; Transcreener GDP fluorescence polarization, RGS4-accelerated GTP hydrolysis; Potency, µM (doses to about 114 µM), usual class: inhibitors; hit rate 0.039% among 390,000; AID 504845, 2011; note: nearly all actives have a fitted effect of over 75% in size
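MLSMR compounds (23 nl, pin-transferred) preincubated 10 min at room temperature with a 500nM (2x) first reagent, then RGS4 at 900nM (2x) plus Transcreener GDP mix added; fluorescence polarization (620/688 nm) read before and after 90 min at 30 °C.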
Eya2 inh = qHTS Assay for Inhibitors of the Phosphatase Activity of Eya2; Potency, µM (titrated, usually from 76.9 µM), actives largely listed as inhibitors; recombinant Eya2, OMFP fluorescence dephosphorylation (OMFP is methylfluorescein phosphate); Protein phosphatase EYA2 (Homo sapiens), O00167; hit rate 0.006% among 330,000
Target sequence (O00167 whole entry, looked up): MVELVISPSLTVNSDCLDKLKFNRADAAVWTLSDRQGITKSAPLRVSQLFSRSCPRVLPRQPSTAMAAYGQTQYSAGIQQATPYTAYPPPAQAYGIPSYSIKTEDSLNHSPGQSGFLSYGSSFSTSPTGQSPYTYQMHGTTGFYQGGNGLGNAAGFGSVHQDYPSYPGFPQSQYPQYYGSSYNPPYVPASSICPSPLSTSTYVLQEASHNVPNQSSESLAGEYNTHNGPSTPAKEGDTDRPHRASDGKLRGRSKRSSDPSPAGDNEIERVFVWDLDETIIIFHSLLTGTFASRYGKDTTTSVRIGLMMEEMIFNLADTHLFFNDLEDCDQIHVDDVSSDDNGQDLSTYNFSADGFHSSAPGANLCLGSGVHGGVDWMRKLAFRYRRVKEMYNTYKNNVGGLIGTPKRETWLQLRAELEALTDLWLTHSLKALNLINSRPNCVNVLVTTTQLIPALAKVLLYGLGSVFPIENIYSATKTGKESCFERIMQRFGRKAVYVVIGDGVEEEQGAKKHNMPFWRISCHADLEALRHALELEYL
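Eya2 protein (added as 0.2 uM solution) was preincubated with compound for 10 min at ambient temperature in 50 mM HEPES pH 7.5, 50 mM NaCl, 5 uM MgCl2, 0.05% BSA, 1 mM DTT. OMFP (added at 50 uM) then reacted 10 min; fluorescence read at 485/525 nm.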
uPA generation = qHTS for Inhibitors of Cell Surface uPA Generation | cell surface uPA generation assay, qHTS | Potency, µM (highest dose often 38.3 µM), hits mostly inhibitors | hit rate 0.31% among 330,000; active = well fitted inhibition curve with a large enough effect; inconclusive = small, poorly fitted or top-dose-only effect; inactive = no such curve, though single readings can be large or run the other way; tested in mouse RAW 264.7 cells; note: nearly all actives have a fitted effect of over 55% in size
GCN5L2 inh = qHTS Assay for Inhibitors of GCN5L2 | GCN5L2 HAT assay, ThioGlo1 CoA-SH fluorescence | Potency, µM (doses to about 58.9 µM), hits mostly inhibitors | hit rate 0.21% among 390,000 | AID 504327, 2011
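Fluorescence readout, Ex340nm/Em540nm: ThioGlo1 (50uM final) reacts with free CoA thiol released as 20nM GCN5L2 acetylates H3(1-25) peptide (75uM) using acetyl-CoA (70uM). Compound and enzyme sat 15 min beforehand; 20 min room-temperature reaction.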
Chronic BCR inh = qHTS Assay to Find Inhibitors of Chronic Active B-Cell Receptor Signaling | ABC-DLBCL IkBa-CBG/CBR reporter, luminescence ratio, 4 h | Potency, µM (titrated, usually from 46.1 µM), most hits filed as inhibitors | hit rate 0.05% among 340,000 | AID 493014, 2011; active = well fitted inhibition curve with a large enough effect in the signal ratio, with a control signal flat, not every such curve was filed as active; inconclusive = small, poorly fitted or top-dose-only effect, or effect the other way, or a change in a side signal; the % refers to the signal ratio
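Cell line TMD8 (human ABC DLBCL), stably expressing tet-inducible CBG68-IkBa fusion and CBR; IMDM/0.5% FBS; cpd up to 46 uM; dox induction, 4 h, 37C/5% CO2; dual luminescence; green/red ratio; MG132 control.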
Hits are given with their value; n = inactive; u = inconclusive; x = not tested or not shown; ! = not active in a repeat; [ ] = another dose, or the depositor's remark. Only some compounds are listed: those with a hit (about 0.52% of all), similar ones and a draw of the others. Unless noted, calls come from the whole dose curve; as a rule, active = well fitted curve in the direction sought with a large enough effect; inconclusive = small, poorly fitted or top-dose-only effect, or another doubt; inactive = no such curve, though single readings can be large; an effect the other way counts as inactive or inconclusive.

SMILES	USP2a inh	RGS4 inh	Eya2 inh	uPA generation	GCN5L2 inh	Chronic BCR inh
C=CCSSSCC=C	x	x	x	x	22µM	x
N=C1S/C(=C\c2ccco2)C(=O)N1c1nccs1	n	n	n	7.9µM	n	u
Cc1ncc(CO)c(/C=N/NC(=O)c2cc3c(s2)CCCC3)c1O	n	n	n	6.3µM	n	n
CC(C)(C)c1ccc(C(=O)Nc2cccc([N+](=O)[O-])c2)cc1	n	n	n	n	n	u
COc1ccc(-c2cc3nc4n(c(=O)c3s2)CCC4)cc1	n	n	n	x	n	n
Cc1ccc(Nc2nnc(SCC(=O)NCCN3C(=O)CSC3=O)s2)cc1C	n	n	n	5µM	n	n
Cc1ccc(N/N=C(\Cc2nc3ccccc3[nH]2)c2ccccc2)cc1	n	u	n	n	n	23µM
CNC[C@H](CC1CCCCC1)NC[C@H](CO)NCCc1cccc(C(F)(F)F)c1	n	n	n	7.9µM	n	u
S=C1NC2(CCCCC2)NN1c1ccccc1	n	n	n	n	18µM	u
O=C(NCCCN1CCOCC1)c1cc(-c2cccs2)on1	n	n	n	x	n	n
CCC(CO)Oc1cc(NCc2ccc(Cl)cc2)c2ncn(C(C)C)c2c1 (centres undefined)	n	n	n	n	n	n
CCOC(=O)c1[nH]c(C)c(CCC(=O)NCc2ccc(C)cc2)c1C	x	n	x	x	n	x
CC(=O)c1ccc(N=Nc2c(C)[nH][nH]c2=O)cc1	x	n	x	n	x	x
CCOC(=O)c1cc(S(=O)(=O)N2CCN(c3ccc(C)cc3C)CC2)[nH]n1	x	n	x	x	n	x
CC1CCCC2(C1)NC(=S)N(c1ccccc1)N2 (centres undefined)	n	u	n	n	n	n
Clc1nssc1=Nc1ccccc1	n	u	n	n	3.98µM	u
Cc1ccc(S(=O)(=O)/C=C/C#N)cc1	x	6µM	n	x	22µM!	x
Cc1c([N+](=O)[O-])cnc(Sc2ccccc2)c1[N+](=O)[O-]	x	n	x	8.9µM	x	x
N#Cc1ccccc1OCC(=O)N1CCN(c2ccccc2)CC1	x	n	x	x	n	x
Oc1ccc(COCc2ccccc2)c2cccnc12	n	n[11.4 µM]	n	n	25µM!	u
Cn1c(=O)[nH]c(=O)c2c1[nH]c(=S)n2CCCc1ccccc1	n	u	n	n	16µM	n
NC(=S)c1ccc[n+]([C@@H]2O[C@@H](COP(=O)([O-])OP(=O)(O)OC[C@H]3O[C@@H](n4cnc5c(N)ncnc54)[C@H](OP(=O)(O)O)[C@@H]3O)C(O)C2O)c1 (some centres undefined)	x	27µM	n	x	n	x
Nc1cccc2c1C(=O)N(CC(=O)NC13CC4CC(CC(C4)C1)C3)C2=O	n	n	n	n	n	n
CCC(CO)Oc1cc(NCc2ccc(Cl)cc2Cl)c2ncn(C(C)C)c2c1 (centres undefined)	n	n	n	8.9µM	n	n
CCOc1ccc(-c2cn3ccccc3n2)cc1	n	n	n	n	n	u
SMILES	USP2a inh	RGS4 inh	Eya2 inh	uPA generation	GCN5L2 inh	Chronic BCR inh
Cc1ccc2c(c1)[C@H]1[C@H](CO2)[C@H](c2ccccc2)[C@]2(C)C(=O)Nc3cc(F)ccc3C(=O)N12	n	n	n	7.1µM	n	u
COc1cccc(OCc2ccc(Cl)cc2)c1C#N	n	n	n	8.9µM	n	u
N=C1S/C(=C\c2ccco2)C(=O)N1c1ccc2c(c1)OCO2	n	n	n	n	n	u
O=C(CN1C(=O)COc2ccc(S(=O)(=O)NC3CCCC3)cc21)NCc1ccccc1Cl	x	n	x	x	n	x
CCc1nc(-c2cc(S(=O)(=O)N3CCN(c4ccccc4F)CC3)ccc2OC)no1	x	n	x	x	n	x
O=C(O)Cc1c[nH]c2ccccc12	x	n	x	n	x	x
